The values below come from PubChem BioAssay.

A number with no mark means an inactive call. For some of these results: Results with a measured potency or affinity are listed apart. Active and inactive are the calls of the source. Unless noted, no rule for the calls is given here.

Test [1] is described as follows: antimalarial activity against Dd2 strain (AID 2302;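 active = growth inhibition above 50% at the single 2 µM test dose, taken to imply half-maximal potency below 2 µM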;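 also: 0% = DMSO untreated growth and 100% = chloroquine plus artemisinin killed control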). To be noted: P. falciparum Dd2 in RBCs, LDH growth readout, 72 h; at 2 µM; stronger effect = higher value.
Test [2] in a line: HepG2 cytotoxicity, primary screen, cytotoxicity control for P. falciparum antimalarial project, cell-based, ATP luminescence (AID 2303;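 active = inhibition above 50%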;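 also: 0% = DMSO wells and 100% = digitonin-killed cells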). The conditions noted are these: HepG2 viability, 24-48 h, at 10 µM, stronger effect = higher value.
The target of test [3] is L-lactate dehydrogenase (Plasmodium falciparum (isolate CDC / Honduras)) (UniProt Q27743). Kind of test: PfLDH activity inhibition – cell lysate, 3D7 strain, counter-screen for P. falciparum growth inhibition project (AID 2304).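 Also: 0% = vehicle and 100% = reference inhibitor.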 The conditions noted are these: P. falciparum 3D7 crude extract, LDH APAD/NBT absorbance; at 2 µM; stronger effect = higher value. In general terms: Counterscreens check selectivity or assay interference.

A short description of test [4]: inhibition of 3D7 malaria parasite growth – strain 3D7 (AID 2306).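 Also: 0% = DMSO wells and 100% = chloroquine plus artemisinin control wells.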 The conditions noted are these: P. falciparum 3D7 erythrocytic growth, LDH absorbance, 72 h; at 2 µM; stronger effect = higher value.
Test [5] deals with Calcium-dependent protein kinase 1 (Plasmodium falciparum (isolate 3D7)) (UniProt P62344). Put plainly: PfCDPK1 kinase inhibitors, biochemical, TCAMS library (AID 1159585; cut-off not given, nearly all actives have IC50 up to about 0.98 µM;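 also: inhibitors leave more ATP so luminescence rises with inhibition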). To be noted: recombinant PfCDPK1, Kinase-Glo ATP depletion luminescence.
Test [6] deals with Plasmodium falciparum protein kinase 6 (PK6, PF3D7_1337100) (UniProt Q8IDW1). Kind of test: PfPK6 kinase inhibitors, biochemical, TCAMS library (AID 1159586). To be noted: recombinant PfPK6, Kinase-Glo ATP depletion luminescence.
Test [7] addresses Protein kinase 7 (PK7), Plasmodium falciparum 3D7 (PF3D7_0213400) (UniProt Q7YTF7). Put plainly: inhibition of Plasmodium PK7 catalytic activity – biochemical, TCAMS antimalarial set, Kinase-Glo luminescence (AID 1159587). To be noted: recombinant PfPK7, Kinase-Glo ATP depletion luminescence.
Test [8] has as its target Calcium-dependent protein kinase 4 (Plasmodium falciparum (isolate 3D7)) (UniProt Q8IBS5). Put plainly: PfCDPK4 kinase inhibitors, biochemical, TCAMS library (AID 1159588; cut-off not given, nearly all actives have IC50 up to about 0.91 µM). To be noted: recombinant PfCDPK4, Kinase-Glo ATP depletion luminescence. (In Kinase-Glo more light means more ATP remaining.)

Chain of Calcium-dependent protein kinase 1 (Plasmodium falciparum (isolate 3D7)) (P62344 whole entry, looked up): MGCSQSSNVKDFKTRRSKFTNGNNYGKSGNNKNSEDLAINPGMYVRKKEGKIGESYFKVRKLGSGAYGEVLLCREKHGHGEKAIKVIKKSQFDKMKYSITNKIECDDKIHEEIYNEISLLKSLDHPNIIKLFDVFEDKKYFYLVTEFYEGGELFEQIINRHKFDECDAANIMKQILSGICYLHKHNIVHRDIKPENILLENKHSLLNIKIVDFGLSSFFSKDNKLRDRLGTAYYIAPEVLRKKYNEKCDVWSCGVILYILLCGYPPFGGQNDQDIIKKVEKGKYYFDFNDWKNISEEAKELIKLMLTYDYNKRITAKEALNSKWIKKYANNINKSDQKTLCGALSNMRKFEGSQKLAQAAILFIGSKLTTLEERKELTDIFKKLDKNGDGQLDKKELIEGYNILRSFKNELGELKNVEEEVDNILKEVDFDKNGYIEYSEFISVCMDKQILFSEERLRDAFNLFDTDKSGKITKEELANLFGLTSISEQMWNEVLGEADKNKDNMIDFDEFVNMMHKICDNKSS
Chain of L-lactate dehydrogenase (Plasmodium falciparum (isolate CDC / Honduras)) (Q27743 whole entry, looked up): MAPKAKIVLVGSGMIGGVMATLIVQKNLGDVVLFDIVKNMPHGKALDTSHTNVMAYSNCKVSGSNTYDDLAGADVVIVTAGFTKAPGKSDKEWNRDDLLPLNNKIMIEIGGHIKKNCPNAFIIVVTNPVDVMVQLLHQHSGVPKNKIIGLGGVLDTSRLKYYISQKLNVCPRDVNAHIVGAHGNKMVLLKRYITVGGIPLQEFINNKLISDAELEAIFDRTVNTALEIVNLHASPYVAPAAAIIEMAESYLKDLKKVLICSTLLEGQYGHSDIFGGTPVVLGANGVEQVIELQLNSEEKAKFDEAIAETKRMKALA
Chain of Protein kinase 7 (PK7), Plasmodium falciparum 3D7 (PF3D7_0213400) (Q7YTF7 1-343): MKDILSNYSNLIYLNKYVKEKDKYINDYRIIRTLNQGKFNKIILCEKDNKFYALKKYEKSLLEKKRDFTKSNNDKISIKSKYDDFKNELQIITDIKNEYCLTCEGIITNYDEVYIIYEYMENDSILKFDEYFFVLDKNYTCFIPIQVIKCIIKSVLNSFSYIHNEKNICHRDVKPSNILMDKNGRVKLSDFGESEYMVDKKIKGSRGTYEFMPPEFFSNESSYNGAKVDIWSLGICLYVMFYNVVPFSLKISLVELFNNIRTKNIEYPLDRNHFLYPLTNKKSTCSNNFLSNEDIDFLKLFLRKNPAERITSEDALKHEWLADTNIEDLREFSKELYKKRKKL
Chain of Plasmodium falciparum protein kinase 6 (PK6, PF3D7_1337100) (Q8IDW1 1-305): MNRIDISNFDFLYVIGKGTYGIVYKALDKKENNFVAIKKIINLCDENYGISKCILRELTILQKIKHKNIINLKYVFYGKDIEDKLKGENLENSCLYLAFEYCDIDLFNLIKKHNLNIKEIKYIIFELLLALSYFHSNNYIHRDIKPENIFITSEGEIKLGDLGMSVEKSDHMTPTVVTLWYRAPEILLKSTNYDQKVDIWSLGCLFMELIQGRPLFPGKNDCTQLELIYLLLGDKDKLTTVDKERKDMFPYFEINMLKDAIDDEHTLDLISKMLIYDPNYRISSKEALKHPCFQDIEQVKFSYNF
Chain of Calcium-dependent protein kinase 4 (Plasmodium falciparum (isolate 3D7)) (Q8IBS5 whole entry, looked up): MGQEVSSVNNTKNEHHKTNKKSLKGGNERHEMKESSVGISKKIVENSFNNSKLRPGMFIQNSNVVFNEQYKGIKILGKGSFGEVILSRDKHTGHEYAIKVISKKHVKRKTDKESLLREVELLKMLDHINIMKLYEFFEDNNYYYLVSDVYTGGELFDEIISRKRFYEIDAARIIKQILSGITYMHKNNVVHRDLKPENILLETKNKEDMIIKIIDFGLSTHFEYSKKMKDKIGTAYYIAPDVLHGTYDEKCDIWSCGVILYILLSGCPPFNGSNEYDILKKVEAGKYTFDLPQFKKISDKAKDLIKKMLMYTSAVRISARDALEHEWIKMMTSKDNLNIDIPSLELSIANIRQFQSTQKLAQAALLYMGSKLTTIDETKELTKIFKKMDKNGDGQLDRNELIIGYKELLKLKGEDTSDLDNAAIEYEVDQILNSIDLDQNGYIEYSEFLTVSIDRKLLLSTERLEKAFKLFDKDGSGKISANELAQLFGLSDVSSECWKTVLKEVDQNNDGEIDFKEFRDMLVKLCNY

Turning to `Cc1cc(-c2ccc(S(=O)(=O)Nc3cc4c(cc3OC(C)C)CCN(C)CC4)cc2)ccc1Cl`, the growth inhibition in test [1] was 19%; in test [4] it was 90% (active). Also, the values for the inhibition in test [2] and in test [3] were 33% and -1%, respectively. Moreover, the outcome in test [5], in test [6], in test [7] and in test [8] was inactive.

Regarding `CC1CN(c2cc(=O)n(Cc3cccc(NC(=O)Nc4ccc(-c5ccccc5)cc4)c3)cn2)CC(C)N1` (stereo not given), the values for the growth inhibition in test [1] and in test [4] were 63% (active) and 101% (active), respectively. Also, the inhibition in test [2] was 2%; in test [3], -2%. For the same compound, the result in test [5], in test [6], in test [7] and in test [8] was inactive.

`CCOc1ccc(C2CCN(CCCCNC(=O)c3ccc(NC(=O)c4ccc(Cl)cc4)cc3)CC2)c(OCC)c1`: the growth inhibition in test [1] was 95% (active); in test [4], 101% (active). For the same compound, the inhibition in test [2] is 14%; in test [3], 0%. The outcome in test [5], in test [6], in test [7] and in test [8] was inactive.

For the compound `O=C(Cc1cnc[nH]1)Nc1cccc(-c2ccc(-c3nc4ccc(F)cc4[nH]3)s2)c1`, the figures for the growth inhibition in test [1] and in test [4] were 94% (active) and 101% (active), respectively. The inhibition in test [2] was 4%; in test [3], -12%. Further, the result in test [5], in test [6], in test [7] and in test [8] was inactive.

Take `Cc1ccc(-c2cc(C(=O)Nc3ccc(S(=O)(=O)N(C)Cc4ccccc4)cc3)[nH]n2)c(O)c1`: the figures for the growth inhibition in test [1] and in test [4] were 67% (active) and 99% (active), respectively. Besides, the figures for the inhibition in test [2] and in test [3] were 34% and -1%, respectively. The outcome in test [5], in test [6], in test [7] and in test [8] was inactive.

As to `CNCCNCc1cccc(-c2ccc(-c3nc4ccc(C(F)(F)F)cc4[nH]3)s2)c1`, the growth inhibition in test [1] was 85% (active); in test [4] it was 98% (active). The values for the inhibition in test [2] and in test [3] were 31% and 4%, respectively. The outcome in test [5], in test [6], in test [7] and in test [8] was inactive.

On to `O=C(N[C@@H](Cc1ccccc1)C(=O)NC1CCCc2ccccc21)c1ccc(O)c(-c2ccc(Cl)c(Cl)c2)c1` (stereo not given in full), for which the figures for the growth inhibition in test [1] and in test [4] were 99% (active) and 97% (active), respectively. In addition, the inhibition in test [2] was -3%; in test [3], -8%. For the same compound, the result in test [5], in test [6], in test [7] and in test [8] was inactive.

Regarding `Oc1cccc(Nc2ccnc3cc(-c4ccccn4)ccc23)c1`, the results for the growth inhibition in test [1] and in test [4] were 98% (active) and 96% (active), respectively. The inhibition is 24% in test [2] and -3% in test [3]. The outcome in test [5], in test [6], in test [7] and in test [8] was inactive.

`CC(=O)N1N=C(c2ccc(Cl)cc2)Sc2c1nc(-c1ccccc1)n2C(C)=O`: the results for the growth inhibition in test [1] and in test [4] were 81% (active) and 105% (active), respectively. Also, the inhibition in test [2] is -3%; in test [3] it was 3%. Also, the outcome in test [5], in test [6], in test [7] and in test [8] was inactive.

For `CCNc1cc(C)nc(Nc2ccc(NC(=O)c3ccccc3Cl)cc2)n1`, the values for the growth inhibition in test [1] and in test [4] were 52% (active) and 100% (active), respectively. Besides, the inhibition in test [2] is 48%; in test [3], -2%. Besides, the result in test [5], in test [6], in test [7] and in test [8] was inactive.

For `COc1ccc(NC(=O)[C@H](Cc2ccccc2)Nc2cc(C)nc(NCc3ccccc3C)n2)cc1`, the growth inhibition in test [1] was 71% (active); in test [4] it was 101% (active). In addition, the inhibition in test [2] is 16%; in test [3] it was 2%. The result in test [5], in test [6], in test [7] and in test [8] was inactive.

Regarding `Cc1c(Oc2ccc(-n3ccnc3)cc2)ncnc1N1CCC2(CC1)CNCc1ccccc12`, the growth inhibition in test [1] is 58% (active); in test [4], 95% (active). In addition, the values for the inhibition in test [2] and in test [3] were 26% and -3%, respectively. For the same compound, the outcome in test [5], in test [6], in test [7] and in test [8] was inactive.

As for `OCC1CCN(Cc2ccc(-c3cccc(-c4nc5ccccc5[nH]4)c3)cc2)CC1`, the growth inhibition is 6% in test [1] and 101% (active) in test [4]. Besides, the inhibition in test [2] was 21%; in test [3] it was -1%. In addition, the result in test [5], in test [6], in test [7] and in test [8] was inactive.

As for `NC(N)=Nc1ccc(C(=O)O)c(O)c1`, the growth inhibition in test [1] is 1%; in test [4] it was 94% (active). For the same compound, the inhibition in test [2] and in test [3] was -3% each time. The outcome in test [5], in test [6], in test [7] and in test [8] was inactive.

As to `Cc1c(Cl)ccc2c(C(=O)Nc3ccncc3)cc(-c3cccnc3)nc12`, the growth inhibition in test [1] is 83% (active); in test [4] it was 99% (active). Also, the results for the inhibition in test [2] and in test [3] were 16% and -3%, respectively. In addition, the result in test [5], in test [6], in test [7] and in test [8] was inactive.

Regarding `O=C(Nc1ccc(F)cc1)c1ccc(C(=O)NC2CCN(CC3CCCCC3)CC2)cc1`, the growth inhibition in test [1] was 0%; in test [4] it was 99% (active). In addition, the inhibition in test [2] was 34%; in test [3], -7%. Moreover, the outcome in test [5], in test [6], in test [7] and in test [8] was inactive.

In the case of `O=C(NCC1COc2ccccc2O1)c1cnc2c(c1)nc(-c1cnc(-c3ccccc3)[nH]1)n2CCSCc1c(F)cccc1Cl` (stereo not given), the results for the growth inhibition in test [1] and in test [4] were 10% and 95% (active), respectively. The inhibition in test [2] is 6%; in test [3] it was 4%. The result in test [5], in test [6], in test [7] and in test [8] was inactive.

As to `CCNc1cc(C(=O)N[C@@H](Cc2ccccc2)[C@H](O)CNCc2ccc3c(c2)OCCO3)cc(N2CCCCS2(=O)=O)c1`, the growth inhibition in test [1] was 45%; in test [4], 95% (active). For the same compound, the inhibition in test [2] and in test [3] was -1% each time. For the same compound, the result in test [5], in test [6], in test [7] and in test [8] was inactive.

For `CN1CCN(c2ccnc3cc4ccccc4cc23)CC1`, the figures for the growth inhibition in test [1] and in test [4] were 49% and 93% (active), respectively. Also, the inhibition in test [2] was 11%; in test [3], -9%. The result in test [5], in test [6], in test [7] and in test [8] was inactive.

Take `O=C(Nc1cccc(-c2ccc(-c3nc4ccc(C(F)(F)F)cc4[nH]3)cc2)c1)c1cnc[nH]1`: the growth inhibition in test [1] is 21%; in test [4], 91% (active). Moreover, the inhibition in test [2] is 16%; in test [3] it was -3%. Also, the outcome in test [5], in test [6], in test [7] and in test [8] was inactive.

By inhibition is commonly meant the relative decrease from the control value, in per cent.
